Records with an inconclusive call do not appear. Activity calls are given as the source filed them. Unless noted, calls follow the shape of the dose curve; as a rule, active = well fitted curve in the direction sought with a large enough effect in the repeat runs; inconclusive = weak or mixed curves; inactive = no such curve, though single readings can be large; an effect the other way counts as inactive or inconclusive.
Key:
[1] = molecular target: Retinoic acid receptor RXR-alpha (Homo sapiens) (UniProt P19793); test: qHTS assay to identify small molecule agonists of the RXR signaling pathway (AID 1159527; calls by dose curve; also: nearly all actives have a fitted effect of over 35% in size)
Summary of the method: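 Reporter activation is measured as beta-lactamase activity via FRET substrate cleavage (emission 460/530 nm) in HEK 293T cells expressing an RXR-alpha-driven bla construct, following 16 hr compound exposure at 37 C.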

[2] = qHTS assay to identify small molecule agonists of the RXR signaling pathway - cell viability counter screen (AID 1159529); also: series mostly up to about 77 µM; nearly all actives have a fitted effect of over 50% in size
Summary of the method: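 Tox21 10K compounds were tested for cytotoxicity against GeneBLAzer RXR-alpha HEK 293T cells grown in 2% charcoal-stripped FBS. Exposure lasted 16 hr at 37 C, 5% CO2; viability read by CellTiter-Glo luminescence.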

[3] = qHTS assay to identify small molecule antagonists of the retinoid acid receptor (RAR) signaling pathway - cell viability counter screen (AID 1159551); also: nearly all actives have a fitted effect of over 35% in size
Summary of the method: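 Viability of C3RL4 cells is quantified from ATP by luminescence after 6 h treatment at 37 C with compounds and 1 uM retinol.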

[4] = qHTS assay to identify small molecule antagonists of the estrogen related receptor (ERR) signaling pathway from Tox21 library - cell viability counter screen (AID 1224834); also: nearly all actives have a fitted effect of over 30% in size
Summary of the method: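 In this quantitative HTS format, ERR cells receive compounds in DMSO and are incubated for 17.5 h at 37 C. Live-cell protease activity is then detected with CellTiter-Fluor.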

[5] = molecular target: Luciferin 4-monooxygenase (Photinus pyralis) (UniProt P08659); test: qHTS assay to identify small molecule inhibitors of firefly luciferase (AID 1224835); also: series mostly up to about 120 µM; nearly all actives have a fitted effect of over 25% in size
Summary of the method: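 Quantitative HTS format; KM concentrations of both substrates. Purified P. pyralis FLuc activity quantified from luminescence images.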

[6] = qHTS assay to identify small molecule agonists of the constitutive androstane receptor (CAR) signaling pathway - cell viability counter screen (AID 1224836); also: series mostly up to about 92 µM; nearly all actives have a fitted effect of over 45% in size
Summary of the method: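 Fluorescence from CellTiter-Fluor indicates live cells after 23 h exposure. The human hepatoma line expresses hCAR and a CYP2B6-2.2kb reporter. Incubation medium contains 0.75 uM PK11195 (final).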

[7] = qHTS assay to identify small molecule antagonists of the constitutive androstane receptor (CAR) signaling pathway - cell viability counter screen (AID 1224837); also: series mostly up to about 92 µM; nearly all actives have a fitted effect of over 45% in size
Summary of the method: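 In quantitative HTS format, compounds at 15 concentrations were applied to HepG2 cells double-transfected with hCAR and CYP2B6-2.2kb under 50 nM CITCO stimulation; live-cell protease activity was read after 23 hr via CellTiter-Fluor.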

[8] = molecular target: Nuclear receptor subfamily 1 group I member 3 (Homo sapiens) (UniProt Q14994); test: qHTS assay to identify small molecule agonists of the constitutive androstane receptor (CAR) signaling pathway (AID 1224839);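 also: HepG2 cells stably carrying human CAR and a CYP2B6 luciferase reporter; series mostly up to about 92 µM; nearly all actives have a fitted effect of over 15% in size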
Summary of the method: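 Stable hCAR/CYP2B6-2.2kb HepG2 line in DMEM with 10% FBS; compounds (15 concentrations) and 0.75 uM PK11195 final, 24 h at 37 C/5% CO2, then ONE-Glo luminescence after 30 min.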

[9] = qHTS assay to identify small molecule antagonists of the estrogen related receptor signaling pathway with the pleiotropic PPARgamma coactivator (PGC) from Tox21 10K library - cell viability counter screen (AID 1224840; active = well fitted cell-killing curve with a large enough effect in the repeat runs, not every such curve was filed as active; also: nearly all actives have a fitted effect of over 40% in size)
Summary of the method: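 Viability counter screen, PGC/ERR cells: 17.5 h compound exposure at 37 C, CellTiter-Fluor fluorescence endpoint.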

[10] = molecular target: Nuclear receptor subfamily 1 group I member 3 (Homo sapiens) (UniProt Q14994); test: qHTS assay to identify small molecule antagonists of the constitutive androstane receptor (CAR) signaling pathway (AID 1224838); also: nearly all actives have a fitted effect of over 40% in size
Summary of the method: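 CITCO-stimulated (50 nM final) HepG2 cells stably transfected with hCAR and CYP2B6-2.2kb luciferase were exposed to compounds at 15 concentrations for 24 h at 37 C/5% CO2. A luciferase reagent was added and luminescence recorded after 30 min.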

[11] = qHTS assay to identify small molecule antagonists of the estrogen related receptor signaling pathway with the pleiotropic PPARgamma coactivator (PGC) from Tox21 10K library (AID 1224841; call rule not given here; also: series mostly up to about 92 µM; actives are mostly falling curves and most rising ones were filed inactive; nearly all actives have a fitted effect of over 50% in size)
Summary of the method: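 In the PGC/ERR line, DMSO solutions of test chemicals are pin-delivered to 2,000 cells/well six hours after dispensing. Following eighteen hours' incubation, One-Glo reagent is added and luminescence recorded.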

[12] = qHTS assay to identify small molecule agonists of the estrogen related receptor signaling pathway with the pleiotropic PPARgamma coactivator (PGC) from Tox21 10K library (AID 1224842); also: nearly all actives have a fitted effect of over 15% in size
Summary of the method: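 PGC/ERR reporter cells (NTP line) were seeded 2,000 per well, rested 6 h at 37 C/5% CO2, then pin-dosed with compounds in DMSO for 18 h at 37 C; luciferase read by One-Glo luminescence after 30 min at room temperature.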

[13] = qHTS assay to identify small molecule antagonists of the retinoic acid receptor (RAR) signaling pathway (AID 1159552; also: nearly all actives have a fitted effect of over 50% in size)
Summary of the method: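 Overnight-plated C3RL4 reporter cells get compound, then retinol to 1 uM final; plates sit 6 hr at 37 C, 5% CO2. A luciferase reagent is added and light output recorded after 30 min at room temperature.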

[14] = qHTS assay to identify small molecule agonists of the retinoic acid receptor (RAR) signaling pathway (AID 1159553)
Summary of the method: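 Compounds dissolved in DMSO were pinned onto C3RL4 cells seeded the previous day, and plates were held 6 hr at 37 C. RARE-driven luciferase output was then read by luminescence.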
% is scaled to controls: 0 for no effect and ±100 for the full control effect.

Sequence of Nuclear receptor subfamily 1 group I member 3 (Homo sapiens) (Q14994 whole entry, looked up): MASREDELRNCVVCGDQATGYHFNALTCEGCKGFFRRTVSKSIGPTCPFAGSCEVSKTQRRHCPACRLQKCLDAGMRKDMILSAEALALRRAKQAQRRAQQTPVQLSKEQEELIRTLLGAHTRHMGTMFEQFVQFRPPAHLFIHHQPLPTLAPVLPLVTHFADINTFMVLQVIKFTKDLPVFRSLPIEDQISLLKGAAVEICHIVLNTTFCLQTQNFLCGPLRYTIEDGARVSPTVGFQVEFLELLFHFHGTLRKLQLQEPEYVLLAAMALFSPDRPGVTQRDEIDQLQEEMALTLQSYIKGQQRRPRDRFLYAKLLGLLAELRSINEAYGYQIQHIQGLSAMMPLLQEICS
Sequence of Luciferin 4-monooxygenase (Photinus pyralis) (P08659 whole entry, looked up): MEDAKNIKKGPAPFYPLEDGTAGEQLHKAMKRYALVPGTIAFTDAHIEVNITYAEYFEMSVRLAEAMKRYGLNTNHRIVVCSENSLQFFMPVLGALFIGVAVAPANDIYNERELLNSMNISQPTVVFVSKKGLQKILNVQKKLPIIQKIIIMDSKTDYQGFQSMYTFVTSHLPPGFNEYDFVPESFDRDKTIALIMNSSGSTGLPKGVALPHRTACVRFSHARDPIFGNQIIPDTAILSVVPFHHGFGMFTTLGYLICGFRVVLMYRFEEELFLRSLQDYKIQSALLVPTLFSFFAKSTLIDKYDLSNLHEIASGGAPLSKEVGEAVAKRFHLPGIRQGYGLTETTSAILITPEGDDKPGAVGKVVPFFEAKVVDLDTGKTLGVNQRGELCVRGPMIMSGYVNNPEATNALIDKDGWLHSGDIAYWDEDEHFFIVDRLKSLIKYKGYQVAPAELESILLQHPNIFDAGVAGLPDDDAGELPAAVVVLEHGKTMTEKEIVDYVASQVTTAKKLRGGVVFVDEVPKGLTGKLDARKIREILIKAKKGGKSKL
Sequence of Retinoic acid receptor RXR-alpha (Homo sapiens) (P19793 whole entry, looked up): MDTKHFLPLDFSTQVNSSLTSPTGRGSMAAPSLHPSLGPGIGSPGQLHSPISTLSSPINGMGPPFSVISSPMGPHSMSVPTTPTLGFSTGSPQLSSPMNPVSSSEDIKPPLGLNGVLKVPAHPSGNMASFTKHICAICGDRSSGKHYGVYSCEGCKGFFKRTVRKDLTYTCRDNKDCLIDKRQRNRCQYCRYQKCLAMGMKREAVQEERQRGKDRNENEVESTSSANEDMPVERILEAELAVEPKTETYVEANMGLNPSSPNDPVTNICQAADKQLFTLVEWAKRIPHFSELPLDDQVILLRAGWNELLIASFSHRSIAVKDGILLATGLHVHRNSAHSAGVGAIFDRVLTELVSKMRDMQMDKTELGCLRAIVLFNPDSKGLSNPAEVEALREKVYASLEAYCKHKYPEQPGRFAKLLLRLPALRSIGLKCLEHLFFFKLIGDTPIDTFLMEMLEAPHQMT

CC1(C)OC(=O)Nc2ccc(Br)cc21
inactive: Potency [1] | Potency [2] | outcome [3] | Potency [4] | Potency [5] | outcome [6] | outcome [7] | Potency [8] | outcome [9]

CCc1cc(S(=O)(=O)O)c2cc(C(C)C)cccc1-2
inactive: Potency [1] | Potency [2] | outcome [3] | Potency [4] | Potency [5] | outcome [6] | outcome [7] | outcome [9]

CC(C)COC(=O)c1ccccc1O
inactive: Potency [1] | Potency [2] | outcome [3] | Potency [4] | Potency [5] | outcome [6] | outcome [7] | Potency [10] | Potency [8] | outcome [9]

NC(N)=NS(=O)(=O)c1ccc(N)cc1
inactive: Potency [1] | Potency [2] | outcome [3] | Potency [4] | Potency [5] | outcome [6] | outcome [7] | outcome [9]

O=Cc1ccccc1[N+](=O)[O-]
inactive: Potency [1] | Potency [2] | outcome [3] | Potency [4] | Potency [5] | outcome [6] | outcome [7] | Potency [10] | outcome [9] | Potency [11] | Potency [12]

CC(O)CN(CCCN(C)C)CCCN(C)C (configuration not stated)
inactive: Potency [1] | Potency [2] | outcome [3] | Potency [4] | Potency [5] | outcome [6] | outcome [7] | Potency [10] | Potency [8] | outcome [9]

Cc1nccn1CC1CCc2c(c3ccccc3n2C)C1=O (configuration not stated)
inactive: Potency [1] | Potency [2] | outcome [3] | Potency [4] | Potency [5] | outcome [6] | outcome [7] | Potency [10] | Potency [8] | outcome [9]

CC(=O)N[C@@H](CCC(N)=O)C(=O)O
inactive: Potency [1] | Potency [2] | outcome [3] | Potency [4] | Potency [5] | outcome [6] | outcome [7] | Potency [8] | outcome [9]

OC1OC[C@@H](O)[C@H](O)[C@H]1O (some centres not stated)
inactive: Potency [1] | Potency [2] | outcome [3] | Potency [4] | Potency [5] | outcome [6] | outcome [7] | Potency [10] | Potency [8] | outcome [9]

C#CC(O)C(CC)CCCC (configuration not stated)
inactive: Potency [1] | Potency [2] | outcome [3] | Potency [4] | Potency [5] | outcome [6] | outcome [7] | Potency [10] | Potency [8] | outcome [9]

Fc1ccccc1-c1ccccc1
inactive: Potency [1] | Potency [2] | outcome [3] | Potency [4] | Potency [5] | outcome [6] | outcome [7] | Potency [10] | Potency [8] | outcome [9]

C=CCSCC1Nc2cc(Cl)c(S(N)(=O)=O)cc2S(=O)(=O)N1 (configuration not stated)
inactive: Potency [1] | Potency [2] | outcome [3] | Potency [4] | Potency [5] | outcome [6] | outcome [7] | Potency [8] | outcome [9]

COc1cc(C)cc(O)c1
inactive: Potency [1] | Potency [2] | outcome [3] | Potency [4] | Potency [5] | outcome [6] | outcome [7] | Potency [10] | Potency [8] | outcome [9]

CC(=O)OC(C)(C)C
inactive: Potency [1] | Potency [2] | outcome [3] | Potency [4] | Potency [5] | outcome [6] | outcome [7] | outcome [9] | Potency [11] | Potency [12]

CCCOCC(C)OCC(C)O (configuration not stated)
inactive: Potency [1] | Potency [2] | outcome [3] | Potency [4] | outcome [6] | outcome [7] | outcome [9] | Potency [11] | Potency [12]

CCn1c(=O)c2c(nc(/C=C/c3ccc(OC)c(OC)c3)n2C)n(CC)c1=O
inactive: Potency [1] | Potency [2] | outcome [3] | Potency [5] | outcome [6] | outcome [7] | Potency [10] | Potency [8] | outcome [9] | Potency [11] | Potency [12]

CNc1ncnc2nc[nH]c12
inactive: Potency [1] | Potency [2] | Potency [13] | Potency [4] | Potency [5] | outcome [6] | outcome [7] | outcome [9] | Potency [11] | Potency [12]

O=C(O)c1ccccc1-c1ccc(C(F)(F)F)cc1
inactive: Potency [1] | Potency [2] | outcome [3] | Potency [4] | Potency [5] | outcome [6] | outcome [7] | outcome [9]

C=C(C)[C@@H]1CCC2=CC(=O)C[C@@H](C)[C@]2(C)C1
inactive: Potency [1] | Potency [2] | outcome [3] | Potency [4] | Potency [5] | outcome [6] | outcome [7] | outcome [9] | Potency [11] | Potency [12]

NC(=O)Nc1nc2ccccc2[nH]1
inactive: Potency [1] | Potency [2] | Potency [13] | Potency [14] | Potency [4] | Potency [5] | outcome [6] | outcome [7] | Potency [10] | Potency [8] | outcome [9]

O=C(CCOCCOCCOCCOCCC(=O)Nc1c(I)cc(I)c(C(=O)O)c1I)Nc1c(I)cc(I)c(C(=O)O)c1I
inactive: Potency [1] | Potency [2] | Potency [13] | Potency [14] | Potency [4] | Potency [5] | outcome [6] | outcome [7] | outcome [9]

Nc1nc2c(ncn2CCC(CO)CO)c(=O)[nH]1
inactive: Potency [1] | Potency [2] | outcome [3] | Potency [4] | Potency [5] | outcome [6] | outcome [7] | outcome [9] | Potency [11] | Potency [12]

CN(C)N=Nc1ccccc1
inactive: Potency [1] | Potency [2] | outcome [3] | Potency [4] | Potency [5] | outcome [7] | outcome [9] | Potency [11] | Potency [12]

CCn1cc(C(=O)O)c(=O)c2cc(F)c(N3CCN(C)CC3)cc21
inactive: activation [1] 8.93% [at 15.8 µM] | activity change, negative = cytotoxicity [2] 6.61% [at 15.8 µM] | activity change, negative = cytotoxicity [3] 1.65% [at 19 µM] | viability change, negative = cytotoxic [4] 3.25% [at 19 µM] | activity change, negative = cytotoxicity [7] 2.92% [at 19 µM] | viability change, negative = cytotoxic [9] 8.09% [at 19 µM]
